FEN1 inhibitor: inhibitors of human flap endonuclease 1; Recombinant FEN1 flap cleavage, fluorescence, 15 min; Potency, µM (series often up to 114 µM), usual class: inhibitors; 390,000 tested, 0.35% active; AID 588795; note: nearly all actives have a fitted effect of over 65% in size
Target sequence (P39748 whole entry, looked up): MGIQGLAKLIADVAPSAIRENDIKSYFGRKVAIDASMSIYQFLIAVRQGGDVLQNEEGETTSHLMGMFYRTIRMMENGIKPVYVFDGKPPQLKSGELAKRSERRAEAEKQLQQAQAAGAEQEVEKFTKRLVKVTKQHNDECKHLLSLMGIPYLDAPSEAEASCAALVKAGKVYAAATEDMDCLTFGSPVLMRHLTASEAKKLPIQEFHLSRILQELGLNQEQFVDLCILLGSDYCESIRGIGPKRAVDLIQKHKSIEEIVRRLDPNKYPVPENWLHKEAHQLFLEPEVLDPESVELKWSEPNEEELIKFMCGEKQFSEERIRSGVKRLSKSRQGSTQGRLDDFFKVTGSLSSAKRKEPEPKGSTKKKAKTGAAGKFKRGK
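Compounds are tested as a concentration series against 10 nM FEN1; after a 15 min room-temperature preincubation, 50 nM substrate starts cleavage, with plate reads at 0 and 15 min. Normalized responses are fitted by a Hill equation.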
POLI inh: inhibitors of human DNA polymerase iota; AID 588590; 390,000 tested, 1% active; Q9UNA4; Potency, µM (titrated, usually from 115 µM), usual class: inhibitors; Pol iota fluorescent replication assay, 10 min
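Pol iota at 10 nM preincubated 15 min with compounds at room temperature; reaction started with fluorescent substrate, 50 nM final. Fluorescence read kinetically at 0 and 10 min; buffer-only wells as negative control.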
WRN helicase inh: WRN helicase (human) inhibition. Q14191. WRN helicase unwinding, fluorescent forked duplex, kinetic. Potency, µM (highest dose often 114 µM), actives largely listed as inhibitors. 360,000 tested, 0.46% active. AID 651768; note: nearly all actives have a fitted effect of over 55% in size
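Screening of the MLSMR collection measured strand separation of a quenched forked DNA duplex (100 nM) by 20 nM WRN with 2 mM ATP, all final. Compounds were preincubated with enzyme 15 min at room temperature.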
POLB inh: inhibitors of human DNA polymerase beta; P06746; 340,000 tested, 1.3% active; Pol beta primer extension/strand displacement, fluorescence kinetic; Potency, µM (series often up to 114 µM), actives largely listed as inhibitors
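Curves were derived by four-parameter Hill fits of normalized qHTS data. The kinetic fluorescent primer-extension read was taken at 0 and 10 min after 50 nM substrate, following a 15 min room-temperature preincubation of 10 nM enzyme with compounds.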
Pol eta inh: DNA polymerase eta (human) inhibition; Q9Y253; recombinant Pol eta, fluorescent DNA replication assay; Potency, µM (series often up to 114 µM), actives largely listed as inhibitors; 390,000 tested, 1.2% active; AID 588591
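Pol eta (10 nM) was preincubated with compounds for 15 min at room temperature, after which fluorescent replication substrate (50 nM final) was added to start the reaction. Fluorescence was read kinetically at 0 and 10 min.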
Pol kappa inh: blocks human DNA polymerase kappa activity; Potency, µM (titrated, usually from 107 µM), usual class: inhibitors; 400,000 tested, 0.53% active; purified Pol kappa, fluorescent DNA synthesis assay, 10 min
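Fluorescent qHTS in 1536-well format: enzyme (10 nM) and compound sat 15 min at room temperature before 50 nM substrate (final) was added. Signal taken at 0 and 10 min; no-enzyme buffer wells were negative controls.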
PGK validate: TbPGK inhibition, hit validation; shares compounds with Pol kappa inh; TbPGK coupled GAPDH assay, Kinase-Glo luminescence; Potency, µM (titrated, usually from 57.5 µM), usual class: inhibitors; 500 tested, 79% active; AID 686980; note: nearly all actives have a fitted effect of over 65% in size
Pol iota confirm: Human Pol iota inhibitor confirmatory assay; Potency, µM, hits mostly inhibitors; 1,500 tested, 77% active; shares compounds with Pol kappa inh; Pol iota primer extension, TAMRA/BHQ fluorescence; AID 720496
Large screens that a line does not name were inactive (follow-up assays come after a bar, where shown). Hits are enriched below; roughly 2.4% of the tested compounds scored in any of these assays. Calls come from the whole dose curve; as a rule, active = well fitted curve in the direction sought with a large enough effect; inconclusive = small, poorly fitted or top-dose-only effect, or another doubt; inactive = no such curve, though single readings can be large; an effect the other way counts as inactive or inconclusive.

O=C(CCS(=O)(=O)c1ccc(Br)cc1)NCc1ccco1	POLB inh inconclusive, Pol eta inh inconclusive | PGK validate 16µM
CC(=O)N(C1=C(N)C(=O)c2ccccc2C1=O)C(C)C	none
CCCC[C@H](NC(C)=O)C(=O)N[C@@H](CCC(=O)O)C(=O)N[C@@H](Cc1cnc[nH]1)C(=O)N[C@H](Cc1ccccc1)C(=O)N[C@@H](CCCN=C(N)N)C(=O)N[C@H](Cc1c[nH]c2ccccc12)C(=O)NCC(N)=O	none (no result: FEN1 inhibitor, POLI inh, WRN helicase inh, POLB inh, Pol eta inh)
c1ccn2cc(-c3ccc4c(c3)OCCO4)nc2c1	POLI inh inconclusive | PGK validate inconclusive
COC(=O)[C@H](CCCN=C(N)N)NC(=O)CCCc1c(-c2ccccc2)[nH]c2c(F)cc(F)cc12	none (no result: FEN1 inhibitor, POLI inh, WRN helicase inh, POLB inh, Pol eta inh)
COc1cc(CC2COC(c3ccc(O)c(OC)c3)C2COC(C)=O)ccc1O (centres undefined)	FEN1 inhibitor 56µM, POLI inh 10µM, WRN helicase inh 50µM, POLB inh 6.3µM, Pol eta inh 3.5µM, Pol kappa inh 22µM | PGK validate 8.2µM
NS(=O)(=O)c1ccc(NCCCn2ccnc2)c([N+](=O)[O-])c1	none
Cc1ccc(CNC(=O)c2nnn(CC(=O)Nc3cc(C)cc(C)c3)c2N)cc1	POLI inh 39.8µM, POLB inh inconclusive, Pol eta inh inconclusive, Pol kappa inh inconclusive | Pol iota confirm 33.6
O=C(Nc1ccc(S(=O)(=O)Nc2nccs2)cc1)c1cc(-c2ccccn2)nc2ccccc12	WRN helicase inh inconclusive, POLB inh inconclusive
Cc1ccsc1/C=C1\CCc2ccccc2C1=O	none | PGK validate 14.6µM
COc1ccc(C(=O)O/N=C(\C)c2ccccc2)cc1	none | PGK validate 8.19µM
CCOc1ccc(/C=C2/SC(=S)N(CCC(=O)Nc3ccc(C(=O)O)cc3)C2=O)cc1	POLI inh inconclusive, Pol eta inh 8.9µM | Pol iota confirm 21
COc1ccc(NC(=O)NNC(=O)c2cc3ccccc3cc2O)cc1	POLI inh inconclusive, POLB inh inconclusive
CC1(C)CC(=O)C2=C(C1)O[C@@]1(CCCCN3C(=O)c4ccccc4C3=O)Cc3ccccc3C2O1	none (no result: FEN1 inhibitor, POLI inh, WRN helicase inh, Pol eta inh, Pol kappa inh)
Cc1ccc(-c2ccc(CN3C(C)C(=O)N(Cc4cn(Cc5ccco5)nn4)CCS3(=O)=O)cc2)cc1 (centres undefined)	none (no result: FEN1 inhibitor, POLI inh, POLB inh, Pol kappa inh)
Cc1cnc2ccccc2c1/C=C/c1ccc(N(C)C)cc1	none (no result: WRN helicase inh, POLB inh, Pol eta inh)
CCCN(C(=O)/C=C/c1nc2ccccc2s1)C1CCS(=O)(=O)C1 (centres undefined)	none (no result: POLB inh)
Cc1nc(-c2cccnc2)sc1CCNS(=O)(=O)c1ccc(F)cc1	none (no result: WRN helicase inh)
Cn1cnc([N+](=O)[O-])c1NC(C)(C)C	none
COc1ccc(OC)c(/C=N/NC(=O)c2cc3c(OC)cccc3[nH]2)c1	none
O=C(Nc1ccc(N2CCOCC2)cc1N1CCOCC1)c1ccc([N+](=O)[O-])cc1	Pol eta inh inconclusive
c1cc2c(cc1C1=NNC(=NC3CC3)SC1)OCCO2	POLI inh inconclusive | PGK validate 9.2µM
O=C(CNC(=O)c1cccs1)N/N=C/c1ccco1	none
CNc1ccc(/C=C(\CCC(=O)O)c2nc3ccccc3s2)cc1[N+](=O)[O-]	WRN helicase inh inconclusive, POLB inh 32µM, Pol eta inh 13µM | Pol iota confirm 42
CCc1ccc(NC(=O)NCCc2c(C)nn(C)c2C)cc1	none (no result: WRN helicase inh)
